# Source: PubChem BioAssay AID1159606 (Sanford-Burnham Center for Chemical Genomics, 2016)
# Out of some 360,000 compounds screened, about 7,300 (2%) were called active. This excerpt belongs to a sample that is enriched for actives. Values without a mark were called inactive. Cut-off read from the data, not from the text of the source: active = inhibition above about 50%; inactive = the rest.
# Assay: blockers of TWEAK-induced Fn14 reporter activity – luciferase reporter cells, uHTS, primary screen (AID 1159606)
# Conditions: TWEAK-stimulated Fn14 reporter cells, luciferase luminescence, 8 h; at 10 µM; active compounds read high
row,Compound,inhibition
1,COc1ccccc1C(=O)NCCn1cc(SCC(=O)NCc2ccco2)c2ccccc21,8.15%
2,COc1ccc(C(=O)n2nc(C)c(Br)c2C)cc1OC,-7.65%
3,Cc1csc(NC(=O)CSc2nc(=O)cc(N)n2-c2ccc(F)cc2)n1,27.6%
4,Cc1noc(C)c1S(=O)(=O)N(CC(=O)Nc1ccc2c(c1)OCCO2)c1ccc(C(C)C)cc1,35.5%
5,O=C(O)Cc1csc(NC(=O)CSc2nnnn2-c2ccc(O)cc2)n1,58.4% (active)
6,O=C(Nc1cccc(-c2nnc(-c3ccccc3)o2)c1)C1CCCO1 (stereo not drawn),10.7%
7,O=C1c2ccccc2C2=Nc3ccccc3SC(c3ccccc3F)C12 (stereo not drawn),59.2% (active)
8,Clc1ccc2nc(CSc3ccccc3)cn2c1,59.6% (active)
9,O=C(COC(=O)C1CCN(S(=O)(=O)c2ccc3c(c2)OCCO3)CC1)Nc1ccccc1OC(F)F,-22.5%
10,Cc1csc(SCC(=O)Nc2ccc(C)c(S(=O)(=O)N(C)C)c2)n1,-4.8%
11,CCOC(=O)c1cc(C)sc1NC(=O)C1CCC1,13.5%
12,Cc1ccc(OCC(=O)c2cc(C)n(Cc3ccco3)c2C)c([N+](=O)[O-])n1,42.9%
13,Cc1ccc(CN(CC(=O)NCC2CCCO2)S(=O)(=O)c2ccc(C)cc2)cc1 (stereo not drawn),5.7%
14,Cc1ccc(NC(=O)COC(=O)CN2CCSC2=O)cc1F,1.95%
15,Cc1cccc(CN2CCN(C3CN(Cc4ccccc4)S(=O)(=O)C3)CC2)c1 (stereo not drawn),-19.1%
16,CN(c1ccccc1)S(=O)(=O)c1cc(C(=O)Nc2nc3ccccc3[nH]2)ccc1Cl,78.9% (active)
17,CC12CCC(=O)C=C1CCC1C2C(O)CC2(C)C1CCC2(O)C(O)CO (stereo not drawn),8.15%
18,OCC1(CO)CC2(C1)CC(CO)(CO)C2,15.3%
19,OCCNCCOc1ccc(Cl)c(Cl)c1,5.07%
20,CCOC(=O)c1c(C)oc2cc(Sc3ccccc3)c(O)c(O)c12,-4.97%
21,CNC(=O)c1sc(Nc2ccc(OCc3ccccc3)cc2)nc1C,32.3%
22,O=C(CCNC(=O)Cn1ccc2ccccc2c1=O)NCCC1=CCCCC1,-2.43%

row,Compound,inhibition
1,COc1cc(C(=O)NCc2nnc(SCC(=O)c3ccc(Cl)cc3)o2)cc(OC)c1OC,-10.8%
2,CN(Cc1cn(Cc2ccc(C(F)(F)F)cc2)nn1)C1CN(Cc2cn(Cc3ccc(C(F)(F)F)cc3)nn2)S(=O)(=O)C1 (stereo not drawn),33.8%
3,CCOC(=O)C1=C(C)N=c2s/c(=C\C(=O)OC)c(=O)n2C1c1ccc(OC)cc1 (stereo not drawn),87.1% (active)
4,COCCCNC(=O)Cc1ccc(-n2c(C)nc3cccnc32)cc1,84.3% (active)
5,Cc1nnsc1C(=O)Nc1cccc(Cl)c1C,-11.4%
6,CS(=O)(=O)N(C(=O)NC(=O)NC1CCS(=O)(=O)C1)C1CCCCC1 (stereo not drawn),13.7%
7,CCCCc1ccc(S(N)(=O)=O)cc1,-10.5%
8,Cc1cccc(NC(=S)NCCc2ccc(F)cc2)c1C,3.93%
9,COc1ccc(C(=O)NCC[N+](C)(C)C)cc1,7.64%
10,O=[N+]([O-])c1c(NCCO)cc(Sc2nc3ccccc3s2)c2nonc12,9.76%
11,Cc1c(Cl)c([N+](=O)[O-])nn1CC(=O)NCCCN1CCOCC1,55.9% (active)
12,COCCN(C(=O)CC1CCCCC1)c1c(N)n(CC(C)C)c(=O)[nH]c1=O,19.1%
13,O=C(NCc1cccc(C(F)(F)F)c1)c1ccc2sc(COCCO)nc2c1,-7.3%
14,CC1CCc2sc3nc(N4CCN(CCO)CC4)n4ncnc4c3c2C1 (stereo not drawn),-63.4%
15,CSc1ccc(Cl)c(C(=O)OCC(=O)N2CC(C)OC(C)C2)c1 (stereo not drawn),3.56%
16,CC(=O)N(Cc1cc(=O)[nH]c2ccccc12)c1ccc(C)cc1C,4.2%
17,Cc1ccc(N/C=C/C(=O)c2ccccc2)cc1C,66.8% (active)
18,Nc1[nH]c(C(=O)c2ccccc2)c(-c2ccncc2)c1C(=O)NCc1cccc2ccccc12,36%
19,COc1ccc(CC(=O)Nc2nc(-c3ccc(F)c(F)c3)cs2)cc1OC,59% (active)
20,CCC(C)Cn1c(O)cc2nn(-c3nc4ccccc4s3)c(=O)c-2c1C (stereo not drawn),61.6% (active)
21,COc1ccc(CNC(=O)C[C@H]2C[C@H](C(=O)N3CCOCC3)[C@@]3(CCC4CCCC4)c4[nH]c5ccc(Cl)cc5c4CCN3C2=O)cc1OC,60.6% (active)
22,O=C(Nc1ccn(Cc2ccccc2F)n1)c1ccc(COc2ccc(Cl)cc2Cl)o1,33.4%

row,Compound,inhibition
1,Clc1ccc(-n2nnnc2-c2cnc(-c3ccccn3)nc2-c2cccs2)cc1,10%
2,CCCCn1c(N)c(N(Cc2ccccc2OC)C(=O)COc2cc(C)ccc2Cl)c(=O)[nH]c1=O,-6.52%
3,O=S1(=O)CC(N2CCN(CCO)CC2)CN1C1CCCC1 (stereo not drawn),11.3%
4,Cc1cc(C)c(C)c(S(=O)(=O)Nc2cccnc2)c1C,-12.5%
5,CCOc1ccc(NC(=O)CN(C)CC(=O)Nc2cccc(Cl)c2C)cc1OCC,5.07%
6,O=S(=O)(NCc1ccccc1Cl)c1cnc[nH]1,-2.25%
7,O=C(COc1ccccc1)N1CCN=C1SCc1cccc(F)c1,-2.31%
8,COC(=O)C1(C)CC1(c1ccccc1)c1ccccc1 (stereo not drawn),7.44%
9,C[C@H](CO)N1C[C@H](C)[C@@H](CN(C)Cc2ccc3c(c2)OCO3)OCc2cnnn2CCCC1=O,-16.3%
10,CC(C)CC(=O)N1CCN(Cc2ccccc2Br)CC1,-11.1%
11,Cc1c(Cl)cccc1NC(=O)Nc1ccc(C(=O)N2CCCC2)cc1,5.68%
12,Cc1cc(C)c(C#N)c(SCC(=O)N(CC(C)C)C2CCS(=O)(=O)C2)n1 (stereo not drawn),4.51%
13,CC(C)CN(CC(C)C)CC(O)CN(c1ccccc1)S(=O)(=O)c1ccccc1[N+](=O)[O-] (stereo not drawn),16%
14,CCc1cccc(CC)c1NC(=O)COc1ccccc1C(=O)c1cc(C#N)c(=O)n(C2CCCCC2)c1,19.8%
15,Cc1noc(C)c1S(=O)(=O)N1CCCC(C(=O)Nc2nccs2)C1 (stereo not drawn),4.3%
16,COCCNc1nc2nonc2nc1N1CCCC1c1nccs1 (stereo not drawn),-4.57%
17,CC1(C(=O)Nc2cccc3cccnc23)CCN1C(=O)CCC1CCCC1 (stereo not drawn),8.06%
18,CCOC(=O)C(=Cc1ccccc1)C(=O)c1ccccc1,98.4% (active)
19,Cc1cccc(-n2ncc(Cl)c(Cl)c2=O)c1,94.7% (active)
20,O=C(O)CCn1cc(/C=C/C(=O)c2ccc(Cl)cc2)c(-c2cccc(Br)c2)n1,66% (active)
21,COc1cccc(CN2C(=O)CCC2(C)C(=O)NC2CCCCCC2)c1 (stereo not drawn),9.99%
22,CCCNS(=O)(=O)c1ccc(CCC(=O)NCc2cccnc2)cc1,6.9%

row,Compound,inhibition
1,O=C(Nc1nnc(-c2ccc(F)cc2)s1)c1c(F)cccc1Cl,5.11%
2,CCOC(=O)C(=Cc1ccccc1OC)C(=O)OCC,81.9% (active)
3,COc1ccc(N2CCN(C(=O)CNS(=O)(=O)c3ccc(C)c(C)c3)CC2)cc1,4.34%
4,COC(=O)c1ccc2nc(-c3ccc(C)cc3)c(Cc3ccc(OC)cc3C)n2c1,-18.1%
5,O=C(COC(=O)c1ccco1)Nc1ccc(Cl)cn1,-3.57%
6,COc1ccc(NC(=O)c2ccccc2CC[N+](=O)[O-])cc1,2.4%
7,O=C(COC(=O)/C=C/c1cn(-c2ccccc2)nc1-c1cccnc1)Nc1ccc(Cl)cc1Cl,-65%
8,CC1(C(=O)NS(=O)(=O)c2ccc(C#N)cc2)CCN1C(=O)c1ccc(C2CCCCC2)cc1 (stereo not drawn),24.4%
9,CCCOc1ccc(F)cc1-c1cc(C(=O)NCc2ccc(F)cc2)[nH]n1,24.1%
10,CCc1ccc([C@@H]2CC(=O)[C@@H]3CN(S(=O)(=O)c4ccc(C)cc4)[C@H](c4ccc(Cl)cc4)C[C@@H]3N2S(=O)(=O)c2ccc(C)cc2)cc1,-18.3%
11,CCCc1[nH]nc2c1C(C1CC=CCC1)C(C#N)=C(N)O2 (stereo not drawn),53.8% (active)
12,OC(c1ccccc1)(c1ccccc1)C1CCN(CCCOc2ccccc2)CC1,1.25%
13,Cc1nn(-c2ccccc2)c(C)c1NC(=O)COc1ccc(Cl)cc1Cl,86.4% (active)
14,CC1(C)Oc2ccc3ccc(=O)oc3c2/C(=C/NCCO)C1=O,4.08%
15,O=C(CCCCCn1c(=O)[nH]c2ccccc2c1=O)NCCc1c[nH]c2ccccc12,35%
16,CCc1nc2ccc(C(=O)NC3CCN(Cc4ccccc4)CC3)cn2c1N(CC)CCOC,-14.1%
17,Cc1cc(-c2n[nH]c(=S)n2/N=C/C(Br)=C/c2ccccc2)n[nH]1,95% (active)
18,COc1ccc(-c2cc(C(=O)N(C)Cc3ccc(OC)c(OC)c3OC)c3ccccc3n2)cc1OC,19.7%
19,CCNC(=O)C1(C)CCN(Cc2ccc(C(=O)OCC)o2)C1 (stereo not drawn),1.05%
20,Cc1cccc(N2CCN(C(=O)COCc3cc(-c4ccc5c(c4)OCO5)on3)CC2)c1C,-13.9%
21,COC(=O)c1ccc(NS(=O)(=O)c2cc3c4c(c2)C(C)C(=O)N4CCC3)cc1 (stereo not drawn),9.82%
22,COc1ccccc1OCCNc1cc(N2CCOCC2)ccc1[N+](=O)[O-],-47.4%
